This is an account of results in PubChem BioAssay.

A short description of assay [1]: inhibitors of TNFa-induced NFkB p65 translocation, primary screen, imaging, HUVEC, MLSMR starter and 10KST1 sets (AID 438;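 active means inhibition above 20% together with a positive visual image hit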;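 further: compound added about 3h40 before a 20 min TNFalpha stimulation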;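 on inhibition: signal is the nuclear over cytoplasmic p65 intensity ratio per well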). Particulars: HUVEC TNFa-induced p65 nuclear translocation; cell count: measured here: nuclei count (cytotoxicity indicator), at 2.08 µM; inhibition: at 2 µM, stronger effect = higher value, 0% TNFa-plus-vehicle, 100% no-TNFa wells.
Assay [2] can be described thus: inhibitors of mutant huntingtin aggregation, primary screen, imaging, exon1htt(103Q)mCFP cells, high-content imaging (AID 483;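 active means visual image review flags a hit and inhibition of aggregation exceeds 20%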;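 further: compound exposure lasted 3 days before fixation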;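 on nuclei count: percent of the per-plate median nuclei count of sample wells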). The conditions noted are these: exon1htt(103Q)mCFP cell line, aggregate imaging, at 2 µM; inhibition of aggregation: stronger effect = higher value; nuclei count: measured here: cell count, toxicity.
Assay [3] can be described thus: inhibitors of E-selectin induction by TNFa, primary screen, imaging, HUVEC, immunofluorescence, MLSMR starter and 10KST1 sets (AID 487;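 active means visually confirmed hit in the image check and inhibition above 20%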;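 on inhibition: signal is fraction of cell area covered by stained E-selectin grains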;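 on nuclei count: 100% = median nuclei count of all wells on the same plate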). The conditions noted are these: HUVEC TNFalpha-induced E-selectin immunofluorescence imaging, at 2 µM; inhibition: stronger effect = higher value; nuclei count: measured here: cell number, toxicity.
In assay [4] the target is Voltage-gated potassium channel subunit beta-2 (Rattus norvegicus) (UniProt P62483). Nature of the assay: KvBeta enzyme negative modulators, primary screen, biochemical, NADPH fluorescence (AID 622).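 Further: slope of raw intensity against log time taken from 70 to 1610 s.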 Particulars: recombinant KvBeta, 4-cyanobenzaldehyde reduction, at 10 µM, stronger effect = higher value.
The target is the same in assay [5]. Nature of the assay: KvBeta positive modulators, primary screen, biochemical, NADPH fluorescence (AID 623;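 active means NADPH fluorescence slope more negative than the mean of all samples by about 3 SD, 99.7% confidence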;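 further: fluorescence intensity change per second fitted from 20 to 320 s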). The conditions noted are these: Recombinant KvBeta, NADPH fluorescence decrease slope, 10 min; at 10 µM; stronger effect = lower value.
Assay [6] has as its target Alpha-2C adrenergic receptor (Homo sapiens) (UniProt P18825). Nature of the assay: modulators of alpha2C/GIRK thallium flux, primary screen, cell-based, HEK293 alpha2C/GIRK1/2 (AID 624;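 active means fluorescence slope after compound addition differing from the mean of all screened samples at 99.7% confidence, in either direction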;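 further: slope of fluorescence ratio to pre-addition baseline per second over 15 to 24 s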). The conditions noted are these: thallium flux BTC fluorescence, at 10 µM, actives lie on both sides.
Assay [7] in a line: inhibitors of Sendai virus-induced IRF3 signaling, primary screen, TLR/RLR signaling modifier project, cell-based, Sendai virus stimulus, luciferase, 10K MLSCN set (AID 602276;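 active means inhibition at or above 50% at 10 µM; inactive means inhibition below 50%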;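 further: firefly luciferase from ISG56 promoter only with Renilla not read in this screen; 0% = Sendai virus plus DMSO and 100% = medium plus DMSO without virus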). Particulars: HEK293 RL24 IRF3 luciferase reporter, at 10 µM, stronger effect = higher value.
A short description of assay [8]: inhibitors of poly I:C-induced TLR3 signaling, primary screen, cell-based, poly I:C stimulus, luciferase, 10K MLSCN set (AID 602277;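 active means inhibition of the reporter signal at or above 50%; inactive means inhibition below 50%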). Particulars: HEK293-TLR3 RL24 IRF3 luciferase reporter, at 10 µM, stronger effect = higher value.

The structures appear in SMILES notation. Calls of active or inactive are those of the source.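 How the source made its calls, unless noted: active means fluorescence slope higher than the sample average by over 3 SD (cut at about -0.22 in these data, passing the limit was not always enough); inactive means the rest.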

Alpha-2C adrenergic receptor (Homo sapiens), sequence (P18825 whole entry, looked up): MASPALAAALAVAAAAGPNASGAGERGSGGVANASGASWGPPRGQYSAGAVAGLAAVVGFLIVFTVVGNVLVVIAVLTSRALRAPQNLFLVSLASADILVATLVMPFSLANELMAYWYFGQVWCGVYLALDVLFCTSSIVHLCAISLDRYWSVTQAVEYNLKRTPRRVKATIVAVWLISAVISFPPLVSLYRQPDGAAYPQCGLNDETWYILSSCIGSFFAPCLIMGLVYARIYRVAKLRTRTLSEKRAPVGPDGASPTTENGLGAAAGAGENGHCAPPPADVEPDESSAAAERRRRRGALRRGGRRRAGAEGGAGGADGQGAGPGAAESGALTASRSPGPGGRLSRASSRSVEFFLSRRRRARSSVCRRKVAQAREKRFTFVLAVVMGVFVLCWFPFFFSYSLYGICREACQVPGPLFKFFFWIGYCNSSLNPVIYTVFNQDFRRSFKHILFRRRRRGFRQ
Voltage-gated potassium channel subunit beta-2 (Rattus norvegicus), sequence (P62483 whole entry, looked up): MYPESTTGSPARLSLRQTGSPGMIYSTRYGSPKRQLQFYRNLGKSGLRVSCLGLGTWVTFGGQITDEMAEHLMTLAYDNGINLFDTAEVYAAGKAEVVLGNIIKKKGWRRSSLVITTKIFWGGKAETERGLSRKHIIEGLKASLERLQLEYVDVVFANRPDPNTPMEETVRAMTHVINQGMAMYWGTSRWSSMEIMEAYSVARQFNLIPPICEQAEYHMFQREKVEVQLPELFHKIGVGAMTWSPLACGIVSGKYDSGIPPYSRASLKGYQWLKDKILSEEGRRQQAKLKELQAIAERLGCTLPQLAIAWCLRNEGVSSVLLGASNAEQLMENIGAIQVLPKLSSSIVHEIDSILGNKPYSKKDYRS

As for `Cc1cc(C(=O)Nc2nnc(C(F)(F)F)s2)no1`, the cell count in assay [1] turned out to be 342. For the same compound, the inhibition in assay [1] was -4.7% (inactive); in assay [3], -25.5% (inactive); in assay [7] it was -1.51% (inactive); in assay [8], -19.4% (inactive). For the same compound, the inhibition of aggregation in assay [2] is -8% (inactive). Also, the nuclei count in assay [2] amounted to 98%; in assay [3], 106%. In addition, the fluorescence slope in assay [4] is -0.447 (inactive). Moreover, in assay [5], the NADPH fluorescence slope was 1.8e-05 (inactive). Also, the slope in assay [6] is 0.00633 (inactive).

As for `Cc1c(Cl)cccc1NC(=O)CCN1CCCCC1`, in assay [1], the cell count is 329. Besides, the inhibition in assay [1] is -1.3% (inactive); in assay [3] it was -67.3% (inactive); in assay [7] it was 17.5% (inactive); in assay [8], 20% (inactive). In addition, in assay [2], the inhibition of aggregation was -7.5% (inactive). Also, the nuclei count was determined as 112% in assay [2] and 133% in assay [3]. In assay [4], the fluorescence slope was -0.514 (inactive). For the same compound, in assay [5], the NADPH fluorescence slope is 3e-05 (inactive). The slope in assay [6] is 0.00469 (inactive).

`O=C(O)c1ccc2noc(-c3ccccc3)c2c1`: in assay [1], the cell count is 755. Further, the inhibition in assay [1] was -8.7% (inactive); in assay [3], -15% (inactive); in assay [7] it was -20.8% (inactive); in assay [8], -49.6% (inactive). Besides, the inhibition of aggregation in assay [2] is 16.9% (inactive). Moreover, the values for the nuclei count in assay [2] and in assay [3] were 103% and 123%, respectively. Besides, in assay [4], the fluorescence slope was -0.378 (inactive). The NADPH fluorescence slope in assay [5] is -3.4e-05 (inactive). Also, the slope in assay [6] was 0.00344 (inactive).

Take `O=C(CSc1nc2ccccc2[nH]1)c1ccc2c(c1)OCO2`: the cell count in assay [1] turned out to be 673. Besides, the inhibition in assay [1] is 2.4% (inactive); in assay [3], -2.6% (inactive); in assay [7] it was 18.8% (inactive); in assay [8] it was -39.5% (inactive). Further, the inhibition of aggregation in assay [2] is -4% (inactive). The figures for the nuclei count in assay [2] and in assay [3] were 102% and 100%, respectively. Moreover, in assay [4], the fluorescence slope is -0.471 (inactive). The NADPH fluorescence slope in assay [5] is -1.2e-05 (inactive). Besides, in assay [6], the slope was 0.00599 (inactive).

As for `CN1CC(=O)N(CC(=O)NCCc2ccc(F)cc2)c2ccccc2C1=O`, the cell count in assay [1] was found to be 214. Further, the inhibition was 21% (inactive) in assay [1], -1.2% (inactive) in assay [3], 10.8% (inactive) in assay [7] and 9.93% (inactive) in assay [8]. The inhibition of aggregation in assay [2] is 16.8% (inactive). Further, the nuclei count in assay [2] was determined as 110%; in assay [3], 90.4%. Besides, the fluorescence slope in assay [4] was -0.602 (inactive). Besides, in assay [5], the NADPH fluorescence slope was -2.2e-05 (inactive). Besides, the slope in assay [6] was 0.0102 (inactive).

Regarding `O=C(CCSc1ccccc1)Nc1ccc(S(=O)(=O)N2CCOCC2)cc1`, the cell count in assay [1] worked out at 381. Besides, the inhibition was 5.2% (inactive) in assay [1], -102% (inactive) in assay [3], 18.1% (inactive) in assay [7] and 11.6% (inactive) in assay [8]. Moreover, the inhibition of aggregation in assay [2] is 8.5% (inactive). Besides, the nuclei count in assay [2] came out at 105%; in assay [3], 109%. The fluorescence slope in assay [4] was -0.53 (inactive). Moreover, the NADPH fluorescence slope in assay [5] is -5.2e-06 (inactive). Besides, in assay [6], the slope was 0.00555 (inactive).

With `CCOC(=O)c1cccc(NC(=O)C2CCN(S(=O)(=O)c3cccs3)CC2)c1`, the cell count in assay [1] came to 369. For the same compound, the inhibition was -5.7% (inactive) in assay [1], -45.4% (inactive) in assay [3], 3.96% (inactive) in assay [7] and 5.8% (inactive) in assay [8]. In assay [2], the inhibition of aggregation was 3.6% (inactive). Moreover, the figures for the nuclei count in assay [2] and in assay [3] were 90.7% and 128%, respectively. Besides, the fluorescence slope in assay [4] is -0.634 (inactive). For the same compound, the NADPH fluorescence slope in assay [5] was -3.5e-05 (inactive). In addition, the slope in assay [6] is 0.00624 (inactive).

On to `CN(C)c1cccc(C(=O)OCC(=O)NCc2ccco2)c1`, for which, in assay [1], the cell count was determined as 806. Moreover, the inhibition is -12.9% (inactive) in assay [1], 9.6% (inactive) in assay [3], 10.8% (inactive) in assay [7] and 5.69% (inactive) in assay [8]. Further, the inhibition of aggregation in assay [2] is 5.8% (inactive). The nuclei count stood at 85.3% in assay [2] and 97.5% in assay [3]. For the same compound, the fluorescence slope in assay [4] was -0.603 (inactive). The NADPH fluorescence slope in assay [5] was 3e-05 (inactive). Further, in assay [6], the slope is 0.0074 (inactive).

Consider `O=P(O)(O)C(O)C(F)(F)C(F)(F)C(F)(F)C(F)F` (centres undefined), for which the cell count in assay [1] came to 436. Further, the inhibition in assay [1] is 8.1% (inactive); in assay [3], 12.7% (inactive); in assay [7] it was 19.8% (inactive); in assay [8], 17.5% (inactive). In assay [2], the inhibition of aggregation is -7% (inactive). The nuclei count was found to be 108% in assay [2] and 127% in assay [3]. In assay [4], the fluorescence slope is -0.31 (inactive). Besides, in assay [5], the NADPH fluorescence slope was -2e-06 (inactive). Besides, the slope in assay [6] is 0.0027 (inactive).

For `C=CCSc1nnc(-c2cccnc2)o1`, the cell count in assay [1] came out at 566. The inhibition in assay [1] is 8.2% (inactive); in assay [3], 19.1% (inactive); in assay [7], 1.31% (inactive); in assay [8], -8.9% (inactive). The inhibition of aggregation in assay [2] was 13.3% (inactive). Moreover, the nuclei count in assay [2] is 94.4%; in assay [3], 78.2%. Besides, the fluorescence slope in assay [4] was -0.539 (inactive). Moreover, the NADPH fluorescence slope in assay [5] was -5.1e-05 (inactive). In addition, in assay [6], the slope was 0.00706 (inactive).

Regarding `CC(=O)c1ccc(NC(=O)c2cc(CC(C)C)on2)cc1`, in assay [1], the cell count is 572. Besides, the inhibition in assay [1] is -2.3% (inactive); in assay [3], -3% (inactive); in assay [7], -32.2% (inactive); in assay [8] it was -78% (inactive). For the same compound, the inhibition of aggregation in assay [2] is 23.3% (inactive). In addition, the nuclei count in assay [2] stood at 97.8%; in assay [3], 104%. The fluorescence slope in assay [4] is -0.606 (inactive). In addition, the NADPH fluorescence slope in assay [5] was -2.3e-06 (inactive). Also, the slope in assay [6] is 0.00654 (inactive).

On to `Cc1ccc(S(=O)(=O)N2CCN(C(=O)CSc3nnnn3C)C2)cc1`, for which, in assay [1], the cell count came to 348. Besides, the inhibition in assay [1] was -14.6% (inactive); in assay [3] it was -89.7% (inactive); in assay [7], 6.82% (inactive); in assay [8] it was 20.3% (inactive). The inhibition of aggregation in assay [2] is 1.4% (inactive). For the same compound, the nuclei count was 92.8% in assay [2] and 113% in assay [3]. The fluorescence slope in assay [4] is -0.35 (inactive). Besides, in assay [5], the NADPH fluorescence slope is 5.7e-06 (inactive). The slope in assay [6] is 0.00463 (inactive).

As for `COc1ccccc1C1/C(=C(/O)c2ccccc2)C(=O)C(=O)N1CC(C)C` (centres undefined), the cell count in assay [1] is 430. The inhibition in assay [1] is -3.3% (inactive); in assay [3] it was -43.1% (inactive); in assay [7], 11.4% (inactive); in assay [8], 20.6% (inactive). For the same compound, in assay [2], the inhibition of aggregation is -2% (inactive). The nuclei count in assay [2] was 112%; in assay [3] it was 124%. In assay [4], the fluorescence slope was -0.629 (inactive). Further, the NADPH fluorescence slope in assay [5] is -2.2e-05 (inactive). In addition, the slope in assay [6] was 0.00652 (inactive).

On to `COc1ccccc1S(=O)(=O)Cc1ccc(C(=O)N2CCOCC2)o1`, for which the cell count in assay [1] came to 528. The inhibition in assay [1] is -7.1% (inactive); in assay [3], -67.1% (inactive); in assay [7] it was 1.72% (inactive); in assay [8] it was 33.5% (inactive). The inhibition of aggregation in assay [2] was 29% (inactive). For the same compound, the figures for the nuclei count in assay [2] and in assay [3] were 86.6% and 107%, respectively. Moreover, the fluorescence slope in assay [4] is -0.428 (inactive). In assay [5], the NADPH fluorescence slope was -5.8e-05 (inactive). Besides, the slope in assay [6] was 0.00635 (inactive).
